The values that follow come from ChEMBL document CHEMBL1961873, “Compounds: GSK PKIS; Assays: Nanosyn kinase panel” (2012).

The target of assay [1] is T1, Ephrin type-B receptor 2 (Homo sapiens) (UniProt P29323).
T1 sequence (whole entry): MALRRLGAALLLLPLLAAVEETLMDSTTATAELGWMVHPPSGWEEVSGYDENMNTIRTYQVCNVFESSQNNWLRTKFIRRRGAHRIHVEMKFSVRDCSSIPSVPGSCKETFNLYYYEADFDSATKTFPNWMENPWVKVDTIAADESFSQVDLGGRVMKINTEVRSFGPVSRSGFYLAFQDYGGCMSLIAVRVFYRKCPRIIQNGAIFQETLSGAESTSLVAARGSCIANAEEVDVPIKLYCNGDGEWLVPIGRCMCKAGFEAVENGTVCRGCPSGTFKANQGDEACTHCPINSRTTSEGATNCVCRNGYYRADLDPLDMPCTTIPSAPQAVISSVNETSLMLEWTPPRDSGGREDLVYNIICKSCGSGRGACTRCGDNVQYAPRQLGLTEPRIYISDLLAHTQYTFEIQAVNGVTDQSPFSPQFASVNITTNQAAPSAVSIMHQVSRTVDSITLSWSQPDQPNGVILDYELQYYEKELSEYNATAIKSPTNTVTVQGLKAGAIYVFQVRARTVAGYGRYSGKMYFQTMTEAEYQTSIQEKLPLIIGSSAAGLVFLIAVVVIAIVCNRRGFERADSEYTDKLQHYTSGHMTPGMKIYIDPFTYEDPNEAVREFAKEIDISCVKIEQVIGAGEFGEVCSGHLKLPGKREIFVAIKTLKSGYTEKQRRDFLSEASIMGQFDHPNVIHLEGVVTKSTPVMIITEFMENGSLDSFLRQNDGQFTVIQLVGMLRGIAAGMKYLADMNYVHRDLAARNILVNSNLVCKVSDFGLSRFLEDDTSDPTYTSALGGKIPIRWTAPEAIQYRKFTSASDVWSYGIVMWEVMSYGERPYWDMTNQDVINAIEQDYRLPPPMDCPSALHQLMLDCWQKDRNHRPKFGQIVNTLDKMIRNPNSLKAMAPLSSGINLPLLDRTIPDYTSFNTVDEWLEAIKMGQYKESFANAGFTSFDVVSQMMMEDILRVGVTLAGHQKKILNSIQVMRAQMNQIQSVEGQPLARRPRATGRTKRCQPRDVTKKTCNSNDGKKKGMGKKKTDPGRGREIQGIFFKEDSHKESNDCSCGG
As to conditions: at 1 µM.

Assay [2] deals with T2, Ephrin type-B receptor 3 (Homo sapiens) (UniProt P54753).
T2 sequence (whole entry): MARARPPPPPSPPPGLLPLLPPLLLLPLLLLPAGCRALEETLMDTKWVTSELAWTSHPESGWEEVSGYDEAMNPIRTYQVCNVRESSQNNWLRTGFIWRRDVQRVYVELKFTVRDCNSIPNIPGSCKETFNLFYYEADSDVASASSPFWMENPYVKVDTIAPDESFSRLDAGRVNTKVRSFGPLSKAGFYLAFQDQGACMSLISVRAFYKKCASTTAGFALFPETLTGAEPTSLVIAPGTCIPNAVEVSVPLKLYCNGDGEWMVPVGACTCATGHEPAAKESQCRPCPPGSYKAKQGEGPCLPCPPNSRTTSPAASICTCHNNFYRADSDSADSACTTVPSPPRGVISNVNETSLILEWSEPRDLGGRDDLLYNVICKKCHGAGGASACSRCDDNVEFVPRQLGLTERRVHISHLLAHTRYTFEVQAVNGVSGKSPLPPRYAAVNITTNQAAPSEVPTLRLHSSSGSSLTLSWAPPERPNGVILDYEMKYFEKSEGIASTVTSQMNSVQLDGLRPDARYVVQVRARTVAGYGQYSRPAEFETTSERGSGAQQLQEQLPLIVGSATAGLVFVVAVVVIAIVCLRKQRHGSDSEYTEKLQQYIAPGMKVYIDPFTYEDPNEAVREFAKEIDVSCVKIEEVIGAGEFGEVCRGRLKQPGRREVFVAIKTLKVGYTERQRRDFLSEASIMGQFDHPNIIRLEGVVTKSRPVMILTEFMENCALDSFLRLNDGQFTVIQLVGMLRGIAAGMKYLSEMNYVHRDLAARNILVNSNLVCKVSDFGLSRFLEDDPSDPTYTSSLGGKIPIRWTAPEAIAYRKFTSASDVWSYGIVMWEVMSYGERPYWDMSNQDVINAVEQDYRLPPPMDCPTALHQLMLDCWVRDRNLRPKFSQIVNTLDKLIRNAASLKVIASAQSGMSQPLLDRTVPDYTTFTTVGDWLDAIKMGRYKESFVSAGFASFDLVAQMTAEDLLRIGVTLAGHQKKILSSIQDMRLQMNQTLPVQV
The following applies: at 0.1 µM.

For assay [3], the target named is T2, Ephrin type-B receptor 3 (Homo sapiens). The following applies: at 1 µM.
Assay [4] concerns the target T3, Ephrin type-B receptor 4 (Homo sapiens) (UniProt P54760).
T3 sequence (whole entry): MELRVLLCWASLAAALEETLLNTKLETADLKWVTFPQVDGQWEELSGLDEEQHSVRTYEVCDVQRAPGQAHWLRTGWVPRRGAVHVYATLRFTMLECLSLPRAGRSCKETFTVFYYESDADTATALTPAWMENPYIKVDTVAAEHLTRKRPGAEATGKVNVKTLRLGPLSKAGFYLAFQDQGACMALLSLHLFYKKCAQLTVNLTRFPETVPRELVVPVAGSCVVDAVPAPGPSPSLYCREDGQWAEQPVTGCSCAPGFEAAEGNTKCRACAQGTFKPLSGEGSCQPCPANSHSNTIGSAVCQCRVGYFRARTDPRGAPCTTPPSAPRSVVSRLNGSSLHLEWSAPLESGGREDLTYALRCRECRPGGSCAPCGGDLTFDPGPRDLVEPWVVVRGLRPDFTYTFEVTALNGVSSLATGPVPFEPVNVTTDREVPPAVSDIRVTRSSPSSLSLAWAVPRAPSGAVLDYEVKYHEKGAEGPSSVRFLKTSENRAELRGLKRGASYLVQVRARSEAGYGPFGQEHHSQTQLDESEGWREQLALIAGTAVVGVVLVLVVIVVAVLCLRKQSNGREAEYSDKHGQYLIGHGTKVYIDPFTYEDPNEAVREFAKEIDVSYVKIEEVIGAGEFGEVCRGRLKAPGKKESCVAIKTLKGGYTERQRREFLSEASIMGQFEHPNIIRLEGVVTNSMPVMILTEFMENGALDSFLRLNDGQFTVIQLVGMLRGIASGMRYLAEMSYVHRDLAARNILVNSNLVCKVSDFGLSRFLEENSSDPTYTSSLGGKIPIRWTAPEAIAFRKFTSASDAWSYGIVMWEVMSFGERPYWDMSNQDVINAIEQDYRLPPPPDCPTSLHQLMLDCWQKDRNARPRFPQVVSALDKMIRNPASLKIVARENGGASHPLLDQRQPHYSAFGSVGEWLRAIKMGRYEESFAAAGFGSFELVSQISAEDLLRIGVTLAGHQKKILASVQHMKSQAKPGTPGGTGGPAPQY
The following applies: at 0.1 µM.

The target of assay [5] is T3, Ephrin type-B receptor 4 (Homo sapiens). As to conditions: at 1 µM.
The target in assay [6] is Receptor tyrosine-protein kinase erbB-2 (Homo sapiens) (UniProt P04626). The following applies: at 0.1 µM.
The target is the same in assay [7]. As to conditions: at 1 µM.
The target in assay [8] is Receptor tyrosine-protein kinase erbB-4 (Homo sapiens) (UniProt Q15303). The following applies: at 0.1 µM.
The target is the same in assay [9]. The following applies: at 1 µM.
Assay [10] concerns the target Tyrosine-protein kinase Fer (Homo sapiens) (UniProt P16591). The following applies: at 0.1 µM.
Assay [11] has the same target. As to conditions: at 1 µM.
In assay [12] the target is Tyrosine-protein kinase Fes/Fps (Homo sapiens) (UniProt P07332). As to conditions: at 0.1 µM.
For assay [13] the target is unchanged. The following applies: at 1 µM.
Assay [14] has as its target Fibroblast growth factor receptor 1 (Homo sapiens) (UniProt P11362). As to conditions: at 0.1 µM.
For assay [15] the target is unchanged. The following applies: at 1 µM.
Assay [16] has as its target Fibroblast growth factor receptor 2 (Homo sapiens) (UniProt P21802). As to conditions: at 0.1 µM.
The target is the same in assay [17]. The following applies: at 1 µM.
Assay [18] concerns the target Fibroblast growth factor receptor 3 (Homo sapiens) (UniProt P22607). The following applies: at 0.1 µM.
Assay [19] has the same target. As to conditions: at 1 µM.
In assay [20] the target is Fibroblast growth factor receptor 4 (Homo sapiens) (UniProt P22455). As to conditions: at 0.1 µM.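 Also: values are mean percent inhibition of FGFR4.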

Sequence of Fibroblast growth factor receptor 1 (Homo sapiens) (P11362 22-822 limits assumed): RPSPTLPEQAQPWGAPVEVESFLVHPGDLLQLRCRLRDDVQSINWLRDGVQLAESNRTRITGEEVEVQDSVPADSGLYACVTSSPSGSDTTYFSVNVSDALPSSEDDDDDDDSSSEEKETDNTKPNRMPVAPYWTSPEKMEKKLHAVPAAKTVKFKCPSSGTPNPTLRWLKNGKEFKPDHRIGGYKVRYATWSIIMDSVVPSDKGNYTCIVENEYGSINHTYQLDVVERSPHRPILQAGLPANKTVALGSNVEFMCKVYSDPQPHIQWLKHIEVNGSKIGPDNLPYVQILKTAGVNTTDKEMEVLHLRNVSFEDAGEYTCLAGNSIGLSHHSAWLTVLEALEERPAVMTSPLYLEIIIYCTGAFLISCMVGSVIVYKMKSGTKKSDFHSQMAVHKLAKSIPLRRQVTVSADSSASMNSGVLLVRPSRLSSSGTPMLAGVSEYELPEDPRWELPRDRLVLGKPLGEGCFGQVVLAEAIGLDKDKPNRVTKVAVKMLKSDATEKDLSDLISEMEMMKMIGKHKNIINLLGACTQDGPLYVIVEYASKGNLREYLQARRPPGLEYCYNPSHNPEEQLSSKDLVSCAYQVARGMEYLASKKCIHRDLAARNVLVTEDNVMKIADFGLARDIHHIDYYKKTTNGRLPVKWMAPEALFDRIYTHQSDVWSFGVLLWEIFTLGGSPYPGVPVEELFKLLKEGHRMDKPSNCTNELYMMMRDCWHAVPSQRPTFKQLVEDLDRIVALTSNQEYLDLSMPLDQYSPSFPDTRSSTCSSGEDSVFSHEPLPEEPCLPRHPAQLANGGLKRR
Sequence of Fibroblast growth factor receptor 2 (Homo sapiens) (P21802 22-821 limits assumed): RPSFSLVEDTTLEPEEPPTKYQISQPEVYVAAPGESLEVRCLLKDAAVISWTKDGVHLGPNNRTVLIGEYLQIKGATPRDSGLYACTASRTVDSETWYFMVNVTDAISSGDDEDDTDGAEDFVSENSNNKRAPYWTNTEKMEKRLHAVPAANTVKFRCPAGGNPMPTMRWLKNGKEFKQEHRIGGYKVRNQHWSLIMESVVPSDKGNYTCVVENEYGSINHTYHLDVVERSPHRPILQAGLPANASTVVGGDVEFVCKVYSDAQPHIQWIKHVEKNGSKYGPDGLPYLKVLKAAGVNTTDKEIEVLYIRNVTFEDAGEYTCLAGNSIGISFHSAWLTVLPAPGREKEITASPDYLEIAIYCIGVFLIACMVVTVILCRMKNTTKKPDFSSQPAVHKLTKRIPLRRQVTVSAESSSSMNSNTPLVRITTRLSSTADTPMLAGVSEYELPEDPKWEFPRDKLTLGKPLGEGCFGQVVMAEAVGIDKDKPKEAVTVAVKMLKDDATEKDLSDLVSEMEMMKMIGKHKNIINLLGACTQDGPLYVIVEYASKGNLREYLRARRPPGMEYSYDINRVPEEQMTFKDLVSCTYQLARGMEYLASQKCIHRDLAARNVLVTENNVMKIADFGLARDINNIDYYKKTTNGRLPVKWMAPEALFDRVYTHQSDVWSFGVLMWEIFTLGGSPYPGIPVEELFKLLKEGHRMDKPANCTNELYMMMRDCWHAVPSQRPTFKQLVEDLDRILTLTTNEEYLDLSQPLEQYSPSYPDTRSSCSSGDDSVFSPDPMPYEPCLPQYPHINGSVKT
Sequence of Receptor tyrosine-protein kinase erbB-2 (Homo sapiens) (P04626 whole entry): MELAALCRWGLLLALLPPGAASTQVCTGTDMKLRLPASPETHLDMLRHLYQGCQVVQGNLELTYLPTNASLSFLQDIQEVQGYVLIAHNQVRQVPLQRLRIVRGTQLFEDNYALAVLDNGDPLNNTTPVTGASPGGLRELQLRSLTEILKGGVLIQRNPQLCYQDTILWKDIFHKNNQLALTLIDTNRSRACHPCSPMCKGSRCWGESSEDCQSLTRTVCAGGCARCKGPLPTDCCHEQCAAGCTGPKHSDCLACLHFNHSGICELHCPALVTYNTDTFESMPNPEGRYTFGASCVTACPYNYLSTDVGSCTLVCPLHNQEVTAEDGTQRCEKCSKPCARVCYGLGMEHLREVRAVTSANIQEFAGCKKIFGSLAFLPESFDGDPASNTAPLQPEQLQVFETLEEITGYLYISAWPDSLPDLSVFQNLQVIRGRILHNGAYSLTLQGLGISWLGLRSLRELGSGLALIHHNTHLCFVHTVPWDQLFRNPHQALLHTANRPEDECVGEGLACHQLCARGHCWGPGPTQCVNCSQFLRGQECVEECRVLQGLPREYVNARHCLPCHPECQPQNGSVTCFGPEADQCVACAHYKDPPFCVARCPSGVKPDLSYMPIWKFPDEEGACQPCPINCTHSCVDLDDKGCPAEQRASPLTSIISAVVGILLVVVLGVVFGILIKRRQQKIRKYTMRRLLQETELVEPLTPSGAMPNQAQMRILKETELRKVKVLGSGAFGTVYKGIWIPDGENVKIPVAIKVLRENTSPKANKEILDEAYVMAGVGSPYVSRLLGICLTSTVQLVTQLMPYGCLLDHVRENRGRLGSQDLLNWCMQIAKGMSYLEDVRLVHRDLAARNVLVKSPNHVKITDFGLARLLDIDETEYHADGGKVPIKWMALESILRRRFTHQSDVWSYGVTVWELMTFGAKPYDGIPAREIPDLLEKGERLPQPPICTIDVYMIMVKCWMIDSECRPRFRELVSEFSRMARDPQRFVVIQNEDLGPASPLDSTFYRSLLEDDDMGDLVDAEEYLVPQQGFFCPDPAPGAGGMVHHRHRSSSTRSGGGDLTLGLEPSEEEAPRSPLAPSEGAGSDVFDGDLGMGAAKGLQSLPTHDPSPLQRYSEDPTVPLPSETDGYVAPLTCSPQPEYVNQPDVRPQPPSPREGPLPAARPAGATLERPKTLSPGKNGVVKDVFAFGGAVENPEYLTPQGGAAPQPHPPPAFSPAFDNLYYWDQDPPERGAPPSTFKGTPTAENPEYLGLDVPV
Sequence of Tyrosine-protein kinase Fes/Fps (Homo sapiens) (P07332 whole entry): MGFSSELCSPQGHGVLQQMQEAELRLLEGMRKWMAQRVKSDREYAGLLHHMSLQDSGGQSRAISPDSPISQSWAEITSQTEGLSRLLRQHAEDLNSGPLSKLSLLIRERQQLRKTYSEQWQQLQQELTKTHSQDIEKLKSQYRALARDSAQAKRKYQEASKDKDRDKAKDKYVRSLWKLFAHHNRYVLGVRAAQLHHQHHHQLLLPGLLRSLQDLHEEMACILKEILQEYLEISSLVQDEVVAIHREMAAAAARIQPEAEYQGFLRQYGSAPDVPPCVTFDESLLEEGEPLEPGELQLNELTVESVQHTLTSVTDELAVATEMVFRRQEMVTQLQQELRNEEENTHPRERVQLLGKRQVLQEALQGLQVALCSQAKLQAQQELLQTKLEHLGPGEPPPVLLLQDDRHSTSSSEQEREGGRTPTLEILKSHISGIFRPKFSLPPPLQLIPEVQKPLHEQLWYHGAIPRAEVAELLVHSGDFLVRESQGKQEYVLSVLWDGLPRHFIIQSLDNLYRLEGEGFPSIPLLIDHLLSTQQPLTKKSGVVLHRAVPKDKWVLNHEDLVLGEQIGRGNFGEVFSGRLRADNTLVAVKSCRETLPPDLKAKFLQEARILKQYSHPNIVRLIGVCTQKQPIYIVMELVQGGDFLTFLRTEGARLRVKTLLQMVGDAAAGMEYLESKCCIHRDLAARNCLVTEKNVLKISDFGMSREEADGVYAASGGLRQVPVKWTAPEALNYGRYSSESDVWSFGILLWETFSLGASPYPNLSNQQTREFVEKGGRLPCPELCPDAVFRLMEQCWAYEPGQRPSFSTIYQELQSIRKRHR
Sequence of Receptor tyrosine-protein kinase erbB-4 (Homo sapiens) (Q15303 whole entry): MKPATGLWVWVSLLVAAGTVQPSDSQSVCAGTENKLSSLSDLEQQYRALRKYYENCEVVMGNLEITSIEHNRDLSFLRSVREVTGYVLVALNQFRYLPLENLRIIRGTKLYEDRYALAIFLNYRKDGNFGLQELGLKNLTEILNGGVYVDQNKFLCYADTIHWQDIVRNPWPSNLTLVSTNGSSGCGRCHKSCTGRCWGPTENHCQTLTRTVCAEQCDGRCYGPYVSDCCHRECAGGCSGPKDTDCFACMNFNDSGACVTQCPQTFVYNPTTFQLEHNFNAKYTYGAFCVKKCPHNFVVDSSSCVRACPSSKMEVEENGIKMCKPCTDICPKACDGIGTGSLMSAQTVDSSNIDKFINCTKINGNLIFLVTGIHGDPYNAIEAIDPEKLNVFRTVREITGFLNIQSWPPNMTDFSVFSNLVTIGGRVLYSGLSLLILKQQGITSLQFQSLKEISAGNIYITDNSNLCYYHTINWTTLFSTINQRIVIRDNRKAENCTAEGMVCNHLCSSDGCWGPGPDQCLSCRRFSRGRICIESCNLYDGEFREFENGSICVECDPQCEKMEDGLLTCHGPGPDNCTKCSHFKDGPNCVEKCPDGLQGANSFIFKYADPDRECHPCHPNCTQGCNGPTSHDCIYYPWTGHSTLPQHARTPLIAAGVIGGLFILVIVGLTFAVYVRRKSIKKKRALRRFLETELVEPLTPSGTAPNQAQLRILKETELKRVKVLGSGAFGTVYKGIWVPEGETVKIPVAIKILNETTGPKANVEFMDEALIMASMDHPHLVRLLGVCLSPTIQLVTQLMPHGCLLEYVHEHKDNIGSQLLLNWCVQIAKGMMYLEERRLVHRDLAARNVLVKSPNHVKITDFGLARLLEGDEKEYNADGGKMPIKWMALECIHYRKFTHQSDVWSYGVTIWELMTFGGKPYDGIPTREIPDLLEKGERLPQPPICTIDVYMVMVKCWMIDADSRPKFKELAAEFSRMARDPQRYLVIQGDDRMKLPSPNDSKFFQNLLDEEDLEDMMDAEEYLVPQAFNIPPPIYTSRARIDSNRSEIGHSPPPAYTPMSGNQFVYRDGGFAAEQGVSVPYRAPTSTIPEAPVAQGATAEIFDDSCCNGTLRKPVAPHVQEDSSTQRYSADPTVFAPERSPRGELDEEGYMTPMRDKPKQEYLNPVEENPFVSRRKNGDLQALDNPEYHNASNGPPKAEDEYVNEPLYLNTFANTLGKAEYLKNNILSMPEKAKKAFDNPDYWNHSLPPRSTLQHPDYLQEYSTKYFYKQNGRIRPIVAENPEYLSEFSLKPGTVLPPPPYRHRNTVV

By inhibition is commonly meant the change of the read-out against control, counted positive when it falls. Consider `CCn1c(-c2nonc2N)nc2c(C#CC(C)(C)O)ncc(OCC3CCNCC3)c21`, for which the inhibition is 7.37% in assay [1]; -0.37% in assay [2]; -1.35% in assay [3]; -3.5% in assay [4]; -2.94% in [5]; 1.27% in [6]. Also, the inhibition in assay [7] is 5.1%; in assay [8], 2.93%; in assay [9], 3.14%; in assay [10], 2.18%; in assay [11], 6.84%; in [12], 2.17%. In addition, the inhibition in assay [13] is 4.04%; in [14], -2.34%; in assay [15], -0.27%; in assay [16], -1.71%; in assay [17] it was 3.89%; in assay [18] it was 1.17%. Moreover, the inhibition in assay [19] is -1.22%; in assay [20], -6.83%.

In the case of `COc1cc2c(cc1Nc1nc(Nc3ccsc3C(N)=O)c3cc[nH]c3n1)N(C(=O)CN(C)C)CCC2`, the inhibition in assay [1] was 5.1%; in [2], 0.25%; in [3] it was 1.02%; in assay [4], -2.11%; in [5], 1.55%; in assay [6] it was -0.5%. The inhibition in assay [7] turned out to be 1.76%; in assay [8], 8.03%; in assay [9], 35.3%; in assay [10], 79.7%; in assay [11] it was 81.6%; in assay [12], 77.9%. The inhibition in assay [13] was 86.8%; in assay [14], -0.88%; in assay [15], -1.8%; in [16] it was 1.41%; in assay [17], 0.97%; in assay [18], 0.66%. Further, the inhibition in assay [19] is 2.61%; in assay [20], -1.12%.

Take `NS(=O)(=O)c1ccc(-c2ccc3c(NC(=O)C4CC4)n[nH]c3c2)cc1`: the inhibition was 8.86% in assay [1]; 4.28% in assay [2]; 4.38% in assay [3]; 1.05% in [4]; 3.22% in assay [5]; -0.2% in assay [6]. The inhibition in [7] was 0.41%; in [8] it was 8.86%; in assay [9], 7.66%; in assay [10] it was -0.63%; in [11] it was -0.03%; in assay [12], 1.35%. In addition, the inhibition in assay [13] amounted to 2.53%; in assay [14] it was 2.31%; in [15], 7.63%; in [16], 7.91%; in assay [17] it was 6%; in assay [18], 3.47%. The inhibition in [19] was 5.72%; in assay [20], 0.67%.

With `NC(=O)c1sc(-n2cnc3cc(C(F)(F)F)ccc32)cc1OCc1ccccc1Br`, the inhibition was 4.29% in assay [1]; 1.68% in assay [2]; 3.79% in assay [3]; 0.19% in assay [4]; 1.65% in assay [5]; 3.19% in assay [6]. In addition, the inhibition in assay [7] was 4.72%; in [8], 5.4%; in assay [9] it was 14.4%; in assay [10], 2.82%; in [11], 6.44%; in assay [12], 2.76%. The inhibition is 1.99% in assay [13]; -2.05% in [14]; 1.74% in assay [15]; 2.24% in [16]; 1.69% in assay [18]; 2.38% in assay [19]. Also, the inhibition in assay [20] stood at 2.01%.

Regarding `CCn1c(-c2nonc2N)nc2c(C#CC(C)(C)O)nc(O[C@@H](CN)c3ccccc3)cc21`, the inhibition in assay [2] is 1.57%; in assay [3], -3.07%; in assay [4] it was -0.46%; in assay [5], 1.16%; in assay [6], -2.68%; in assay [7] it was -2.4%. Also, the inhibition in [8] was 1.38%; in assay [9], 3.97%; in assay [10], 3.77%; in assay [11], 11.6%; in [12], -0.28%; in [13], 5.21%. In addition, the inhibition is -5.77% in assay [14]; 6.16% in [15]; 0.17% in assay [16]; 1.12% in [17]; -1.56% in [18]; -0.33% in assay [19]. Besides, the inhibition in assay [20] was determined as 0.28%.

For `COc1cccc(-n2ncc3c(N/N=C/c4ccncc4)ncnc32)c1`, the inhibition in [1] came to 30.4%; in [2], 4.72%; in [3], 3.82%; in assay [4] it was 3.92%; in assay [5], 13.7%; in assay [6], 0.91%. For the same molecule, the inhibition in assay [7] turned out to be 5.53%; in assay [8], 9.63%; in [9], 20.9%; in [10], 4.97%; in assay [11], 11.7%; in [12] it was 3.38%. The inhibition in assay [13] came to 5.85%; in assay [14], 4.8%; in [15] it was 8.02%; in assay [16], 4.98%; in assay [17], 14.5%; in assay [18] it was 7.39%. Also, the values for the inhibition in [19] and in assay [20] were 11.9% and 1.99%, respectively.

As to `COc1cc(C=NNc2ncnc3c2cnn3Cc2ccccc2)ccc1O`, the inhibition is 9.74% in [1]; -7.53% in assay [2]; -0.1% in [3]; 4.81% in assay [4]; 7.15% in [5]; -6.92% in [6]. The inhibition in [7] was -3.2%; in assay [10] it was 3.46%; in [11], 4.33%; in assay [12], -4.54%; in [13], -3.75%; in assay [14], -3.93%. Moreover, the inhibition in assay [15] was -5.25%; in assay [16], -7.09%; in [17], -2.01%; in assay [18], -3.23%; in assay [19] it was -2.85%; in [20] it was -3.36%.
